# NS1 function inh: blocks influenza NS1 protein function. AID 2326. 270,000 compounds, 0.4% hits. Potency, µM (highest dose often 46.1 µM), for inactives: at the top dose activity, positive = more growth; calls by dose curve; further: potency means the concentration at half of the fitted maximal effect; actives are rising curves; nearly all actives have a fitted effect of over 50% in size
#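 Recovery from NS1-induced slow growth read by OD600 in budding yeast switched to galactose assay medium (pH 6.0, -URA) at 1:100 dilution. Compound 23 nl per well; the matching strain lacking NS1 serves as control.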
# Pf growth 96h: P. falciparum growth inhibition at 96 hour, primary screen for plastid delayed-death inhibitors; P. falciparum luciferase reporter growth, 96 h; Potency, µM (doses to about 28.7 µM), for inactives: at the top dose activity change, negative = inhibition, actives largely listed as inhibitors; 320,000 compounds, 6.9% hits; further: potency means the concentration at half of the fitted maximal effect; on the % scale 0 is the no-effect control and ±100 the full control effect
#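 Cell-based qHTS: luciferase-tagged P. falciparum in erythrocytes (2% hematocrit, 0.05% parasitemia final) incubated with compounds for 96 hours, 37 C, 5% CO2; luciferase detection reagent then added and luminescence measured.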
# SARS PLpro yeast: inhibitors of SARS-CoV papain-like protease in yeast. Potency, µM (series often up to 32.9 µM), inactives show top-dose activity, positive = growth rescue, usual class: activators. S. cerevisiae expressing SARS-CoV PLpro, growth rescue. AID 485353. 330,000 compounds, 0.19% hits; calls by dose curve; further: potency means the concentration at half of the fitted maximal effect; 0% is about no effect; nearly all actives have a fitted effect of over 55% in size
# Shiga toxin inh: Shiga toxin inhibition | Vero cells, Shiga toxin protein synthesis inhibition reporter | inhibition, % at 38.7 µM | 290,000 compounds, 9.2% hits | AID 2315; in the data active means inhibition mostly above about 28%, no sharp cut-off; inactive means mostly below about 43%; further: 0% is about no effect
# Pf growth 48h: P. falciparum growth inhibition at 48 hours (one generation); P. falciparum luciferase growth in erythrocytes, 48 h; 310,000 compounds, 5.9% hits; AID 504832; Potency, µM (series often up to 28.7 µM), without a hit: at the top dose activity change, negative = inhibition, actives largely listed as inhibitors; further: potency means the concentration at half of the fitted maximal effect; on the % scale 0 is the no-effect control and ±100 the full control effect
#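 A one-generation exposure of luciferase-tagged malaria parasites in RPMI 1640/Albumax erythrocyte culture, 37 C and 5% CO2. Inhibition is inferred from decreased luminescence after adding detection reagent.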
# Cycloheximide cs: affects cycloheximide protein synthesis inhibition readout, counter-screen; cell reporter, cycloheximide protein synthesis inhibition counterscreen; max response, %; 300,000 compounds, 12% hits; AID 2314; in the data active means max response mostly above about 13%, no sharp cut-off; inactive means mostly below about 14%; further: read at 38.3 µM for the half of the compounds with a filed dose; 0% is about no effect
# * = called active by the depositor; ? = inconclusive; . = no result given; + = active, no number; [ ] = remark or other dose. Most compounds without a hit are left out; they make up all but 21% or so of the library. Unless noted, the call rests on the fitted dose curve; in most records, active means well fitted inhibition curve with a large enough effect; inconclusive means small, poorly fitted or top-dose-only effect, or another doubt; inactive means no such curve, though single readings can be large or run the other way.
SMILES,NS1 function inh,Pf growth 96h,SARS PLpro yeast,Shiga toxin inh,Pf growth 48h,Cycloheximide cs
COc1cc(C2C3=C(CC(C)(C)CC3=O)N(C)C3=C2C(=O)CC(C)(C)C3)cc(Br)c1O,-8.7%,49.0%,0.0%,32.4,?,0.7
O=C(CN(C(=O)CNS(=O)(=O)c1ccccc1)c1ccc(F)cc1)NCc1ccco1,4.0%,-17.7%,-1.1%,-4.1,5.2%,1.8
CC(=O)Nc1cccc(-n2nnc(SCC(=O)N(C)c3ccccc3)n2)c1,0.5%,16.4%,-0.3%,-1.2,35.2%,-2.0
N#CCCN(C(=O)COC(=O)C1=NNC(=O)CC1)c1ccccc1,.,16.9%,3.8%,.,?,.
COc1ccccc1-c1nc(-c2ccccc2)[nH]c(=O)c1C#N,.,-7.2%,-4.2%,15.1,12.7%,5.9
O=C(Nc1ccc2c(c1)OCO2)OCc1ccccc1,-60.0%,.,-2.6%,81.3*,225.5%,24.5*
Cc1ccc(S(=O)(=O)CCC(=O)NC2CCCCC2)cc1,.,?,-0.1%,.,?,.
COc1cc2c(cc1NC(=O)CCCN1C(=O)CCC1=O)oc1ccccc12,-7.4%,-3.6%,0.1%,79.0*,39.5%,35.6*
COCCN(Cc1cn[nH]c1-c1ccc2cc(OC)ccc2c1)C(C)C,-25.8%,11.7µM*,0.4%,27.9,14.5%,16.5
Cc1ccccc1C(=O)N/N=C/c1ccccn1,6.9%,?,-6.9%,67.7*,-24.7%,52.5*
O=C(c1ccccc1)c1ccccc1,.,5.6%,-2.1%,-3.1,8.3%,2.8
Cn1c(SCC(=O)NCc2ccco2)nnc1C1CCCC1,14.4%,23.5%,-3.8%,-18.7,12.6%,-1.6
O=C(C[n+]1ccc2ccccc2c1)c1ccc(NC(=O)c2ccccc2)cc1,3.8%,50.8%,-0.4%,22.0,13.1µM*,-4.0
O=C1OC(Cc2ccccn2)C(=O)C1=C1SCCS1 (configuration not stated),16.0%,13.1%,12.8%,+,5.2%,29.5*
O=C(NCc1ccco1)c1cc2sccc2n1Cc1ccccc1,-72.1%,2.08µM*,-76.8%,36.1*,11.7µM*,56.2*
COc1ccc(-c2c(C(F)(F)F)oc3cc(OCC(=O)Nc4ccccc4C(F)(F)F)ccc3c2=O)cc1OC,10.6%,?,?,-15.3,?,-3.5
COc1cccc(CN2CCNC(=O)C2CC(=O)NCc2cn3ccc(C)cc3n2)c1OC (configuration not stated),-1.4%,5.1%,5.6%,7.7,1.5%,-1.5
Cn1cc(C(=O)N/N=C/c2cccc(O)c2)ccc1=O,4.5%,23.3%,4.1%,-8.9,16.7%,-1.1
O=C(NCC1CCCO1)c1cnc(Cl)c(Cl)c1 (configuration not stated),-4.9%,5.0%,-0.7%,-1.4,?,2.3
O=C(CCn1nc(-c2ccc(Cl)cc2)ccc1=O)N1CCC2(CC1)OCCO2,.,31.2%,-3.1%,9.3,6.4%,3.8
COc1ccc2c(ccn2S(=O)(=O)c2ccccc2)c1,11.1%,2.7%,-1.8%,.,-12.8%,6.7
O=C(NCc1cccc(OC(F)(F)F)c1)c1ccc2c(c1)S(=O)(=O)c1cc(Cl)ccc1C2=O,.,.,5.0%,.,.,.
CSc1ccc(Cl)c(C(=O)OCC(=O)N(C)CCC#N)c1,.,4.6%,-0.4%,-4.9,187.4%,-4.0
O=C(/C=C/c1ccc(OC2CSC2)cc1)c1ccccc1,-17.6%,?,-8.2%,124.9*,130.7%,47.3*
CC(C)(C)c1ccc(Cn2nnc3c(=O)[nH]c(C4CCN(C(=O)Cc5cccs5)CC4)nc32)cc1,7.5%,.,-12.1%,-17.0,5.86µM*,-3.7
SMILES,NS1 function inh,Pf growth 96h,SARS PLpro yeast,Shiga toxin inh,Pf growth 48h,Cycloheximide cs
Cc1ccc(N2C(=O)CSC2c2cccs2)cc1 (configuration not stated),-4.5%,0.165µM*,3.4%,3.3,0.5%,-4.5
COc1cccc(/C=C2\N=C(c3cncc(Br)c3)OC2=O)c1,8.1%,43.2%,?,-4.1,6.0%,24.7*
CSCCC(NC(=O)OC(C)(C)C)C(=O)Oc1ccc2c(=O)c(-c3ccc4c(c3)OCCO4)coc2c1 (configuration not stated),-44.1%,?,-3.4%,83.3*,402.0%,36.3*
CS(=O)(=O)c1ccc2nc(NC(=O)CC3CCCC3)sc2c1,3.6%,14.7%,-1.1%,53.1*,?,24.0*
COc1ccc(OC)c(N=C2SCCCN2C(=O)c2ccc(N3C(=O)CCC3=O)cc2)c1,.,?,1.8%,.,-27.8%,.
O=C(O)c1cc(-c2ccncc2)nc2ccccc12,1.8%,.,.,.,.,.
C=CCn1c(SCC(=O)Nc2ccc(NC(=O)c3ccco3)c(OC)c2)nnc1-c1ccncc1,?,?,-2.6%,-11.4,13.1µM*,-1.5
COc1ccc(Nc2nnc(-c3ccc(N4CCOCC4)c([N+](=O)[O-])c3)c3ccccc23)cc1,10.9%,?,6.3%,-17.9,?,-2.2
Cc1ccc(NC(=O)N2CCCC2C(=O)NCC2CCCCC2)cc1 (configuration not stated),-0.3%,-9.5%,3.0%,-3.0,14.8%,-0.2
Cc1ccc(C(=O)Nc2nccs2)s1,-4.8%,80.3%,-1.1%,92.4*,131.0%,59.1*
O=C1C2C3C=CC(CO)(O3)C2C(=O)N1c1ccccc1-c1ccccc1 (configuration not stated),-72.9%,5.86µM*,-20.0%,-1.3,?,-4.9
Cc1ccc(NC(=O)Cc2n[nH]c(=S)n2C)cc1,.,?,1.8%,22.5,14.6%,-5.0
Cc1cccc(NC(=O)C2C3C=CC(O3)C2C(=O)O)c1 (configuration not stated),-2.4%,?,-26.0%,27.6,0.0%,-2.2
Nc1ccc(-c2nc3cc(N)ccc3s2)cc1,3.4%,?,4.4%,66.6*,136.1%,37.5*
O=C(Nc1nnc(C2CCCO2)s1)c1cccs1 (configuration not stated),5.3%,.,-0.7%,19.5,68.5%,17.3*
CC(C)c1cc2c(s1)c1cnn(Cc3ccccc3F)c(=O)c1n2C,.,.,.,16.9,.,8.3
Cc1ccc(C(=O)Nn2c(C)nc3ccccc3c2=O)cc1C,-6.9%,13.1µM*,-2.7%,-8.1,15.0%,7.5
CCOC(=O)C1CCCN(c2ncnc3c2[nH]c2cccc(OC)c23)C1 (configuration not stated),?,.,-1.2%,-15.8,11.7µM*,-0.3
O=C(c1ccc(F)cc1)C1CCN(CCn2c(=S)[nH]c3ccccc3c2=O)CC1,.,4.26µM*,8.0%,-2.1,3.79µM*,-1.6
CC1=C(C)/C(=N/OC(=O)c2cccc([N+](=O)[O-])c2)C=CC1=O,-13.6%,?,-27.2%,90.1*,?,56.0*
CNC(=S)NNC(=O)c1cccn(Cc2cccc(C(F)(F)F)c2)c1=O,5.7%,-4.0%,1.1%,-1.2,-0.3%,-6.0
O=C(CSc1ncnc2scc(-c3ccc(Cl)cc3)c12)NCc1ccc2c(c1)OCO2,13.9%,?,-5.5%,15.6,?,1.4
Cc1ccc(CN2CCN(CC(=O)N3CCC4(CC3)OCCO4)C2=O)cc1,-5.5%,3.7µM*,0.7%,-16.5,.,-2.3
COc1cccc(NC(=O)c2ccnc(N3CCC(C(=O)NCc4ccccc4OC)CC3)c2)c1,8.9%,?,1.9%,13.6,-15.1%,25.5
